# In PubChem BioAssay (Tox21):
# Values without a mark were called inactive. Results filed as inconclusive are left out. Where a call stands in place of a potency, no number is given. Active and inactive are the calls of the source. Unless noted, the call rests on the fitted dose curve; in most records, active means well fitted curve in the direction sought with a large enough effect in the repeat runs; inconclusive means weak or mixed curves; inactive means no such curve, though single readings can be large; an effect the other way counts as inactive or inconclusive.
# How the values were obtained:
# [1] = biological target: Thyrotropin-releasing hormone receptor (Homo sapiens) (UniProt P34981); experiment: qHTS assay to identify small molecule agonists of the thyrotropin-releasing hormone receptor (TRHR) signaling pathway (AID 1346891; calls by dose curve;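 further: HEK293 cells expressing TRHR with calcium dye readout; series mostly up to about 58 µM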)
# Thyrotropin-releasing hormone receptor (Homo sapiens), sequence (P34981 whole entry, looked up): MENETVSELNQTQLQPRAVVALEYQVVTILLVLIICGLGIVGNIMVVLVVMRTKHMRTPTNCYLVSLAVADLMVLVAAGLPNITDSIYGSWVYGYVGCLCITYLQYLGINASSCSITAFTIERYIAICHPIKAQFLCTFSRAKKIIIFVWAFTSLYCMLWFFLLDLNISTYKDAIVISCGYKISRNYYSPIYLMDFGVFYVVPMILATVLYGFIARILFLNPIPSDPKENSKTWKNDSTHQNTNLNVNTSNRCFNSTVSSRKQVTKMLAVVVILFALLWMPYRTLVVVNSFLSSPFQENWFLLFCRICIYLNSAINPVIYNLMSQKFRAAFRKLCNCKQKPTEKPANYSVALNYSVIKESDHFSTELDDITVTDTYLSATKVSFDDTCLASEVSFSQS
# Summary of the method: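 HEK293/TRHR cells, 1500 per well, 18 h 37 °C; Ca dye 2 h 37 °C; pin-tool compound addition (agonist mode); kinetic fluorescence 3 min, 1 s reads; 15 concentrations, triplicate.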
# [2] = Human pregnane X receptor (PXR) small molecule agonists, qHTS cell viability counter screen (AID 1346977); further: nearly all actives have a fitted effect of over 50% in size; further: potency means the concentration at half of the fitted maximal effect
# Summary of the method: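 Fluorescence read-out (CellTiter-Fluor) of viability in PXR-Luc HepG2 cells, multiplexed with the luciferase agonist read. Compounds in DMSO added after 5hr plating; 24hr total exposure at 37C, 5% CO2.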
# [3] = Caspase-3/7 induction in HepG2 cells by small molecules, qHTS assay (AID 1346978); further: nearly all actives have a fitted effect of over 15% in size; further: potency means the concentration at half of the fitted maximal effect
# Summary of the method: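 Wild-type HepG2 cells (2,000/well) were settled 5 h at 37 C, 5% CO2, then exposed to compounds in DMSO for 17 h. Caspase-3/7 activity was read by luminescence 30 min after adding Caspase-Glo 3/7 reagent at room temperature.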
# [4] = Caspase-3/7 induction in CHO-K1 cells by small molecules, qHTS cell viability counter screen (AID 1346979); further: nearly all actives have a fitted effect of over 35% in size; further: potency means the concentration at half of the fitted maximal effect
# Summary of the method: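 CHO-K1 wt, 1,500 cells/well; 5hr pre-incubation 37C/5% CO2; compound pin transfer (DMSO); 16hr exposure; CellTiter-Fluor added, 1hr, fluorescence read.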
# [5] = Caspase-3/7 induction in CHO-K1 cells by small molecules, qHTS assay (AID 1346980); further: nearly all actives have a fitted effect of over 15% in size; further: potency means the concentration at half of the fitted maximal effect
# Summary of the method: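 Wild-type cells were seeded at 1,500 per well and settled 5 hr at 37 C, 5% CO2, then exposed to DMSO-dissolved compounds for 17 hr. Caspase-Glo 3/7 reagent was added, and luminescence was read after 30min at room temperature.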
# [6] = Caspase-3/7 induction in HepG2 cells by small molecules, qHTS cell viability counter screen (AID 1346981); further: nearly all actives have a fitted effect of over 30% in size; further: potency means the concentration at half of the fitted maximal effect
# Summary of the method: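 Cell viability is measured as a cytotoxicity counter screen alongside the Caspase-Glo 3/7 readout in identical wells. Wild-type HepG2 cells are treated with test compounds for 16 hr at 37 C before CellTiter-Fluor addition and a 1-hr incubation.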
# [7] = biological target: Nuclear receptor subfamily 1 group I member 2 (Homo sapiens) (UniProt O75469); experiment: Human pregnane X receptor (PXR) small molecule agonists, qHTS assay (AID 1346982); further: nearly all actives have a fitted effect of over 35% in size; further: potency means the concentration at half of the fitted maximal effect
# Nuclear receptor subfamily 1 group I member 2 (Homo sapiens), sequence (O75469 whole entry, looked up): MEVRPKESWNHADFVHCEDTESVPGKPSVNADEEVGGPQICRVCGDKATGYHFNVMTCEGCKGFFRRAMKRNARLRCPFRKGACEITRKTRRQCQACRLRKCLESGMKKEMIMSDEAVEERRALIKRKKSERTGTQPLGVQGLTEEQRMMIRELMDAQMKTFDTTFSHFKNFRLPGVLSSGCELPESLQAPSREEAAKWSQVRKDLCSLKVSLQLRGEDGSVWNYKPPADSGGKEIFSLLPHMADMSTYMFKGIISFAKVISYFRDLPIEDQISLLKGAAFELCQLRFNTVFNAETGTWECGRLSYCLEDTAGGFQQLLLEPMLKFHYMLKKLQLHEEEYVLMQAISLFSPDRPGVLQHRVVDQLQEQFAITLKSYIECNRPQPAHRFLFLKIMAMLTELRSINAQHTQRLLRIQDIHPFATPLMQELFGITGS
# Summary of the method: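 Cells: HepG2 stably carrying PXR-Luc. Medium held 5% charcoal-stripped FBS. Compounds in DMSO added after 5 hr plating, incubated 24 hr, then luminescence quantified with ONE-Glo.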
# [8] = biological target: Nuclear receptor subfamily 1 group I member 2 (Rattus norvegicus) (UniProt Q9R1A7); experiment: Rat pregnane X receptor (rPXR) activation by small molecules, qHTS assay (AID 1346983); settings: rPXR luciferase reporter cells, One-Glo luminescence, 24 h; max activation: stronger effect = higher value; further: nearly all actives have a fitted effect of over 20% in size
# Nuclear receptor subfamily 1 group I member 2 (Rattus norvegicus), sequence (Q9R1A7 whole entry, looked up): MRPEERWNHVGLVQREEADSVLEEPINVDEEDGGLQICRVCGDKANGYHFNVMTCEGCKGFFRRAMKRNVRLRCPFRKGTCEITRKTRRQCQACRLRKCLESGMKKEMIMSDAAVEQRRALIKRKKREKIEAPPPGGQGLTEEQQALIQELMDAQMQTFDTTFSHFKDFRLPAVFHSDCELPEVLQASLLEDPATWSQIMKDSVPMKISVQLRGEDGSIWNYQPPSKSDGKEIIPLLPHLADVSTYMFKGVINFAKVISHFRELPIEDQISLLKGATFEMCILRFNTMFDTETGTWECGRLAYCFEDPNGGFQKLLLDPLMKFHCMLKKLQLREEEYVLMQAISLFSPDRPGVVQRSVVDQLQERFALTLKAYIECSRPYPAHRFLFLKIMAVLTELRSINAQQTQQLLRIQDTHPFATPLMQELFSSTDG
# Summary of the method: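 Cell-based rPXR luciferase reporter assay, 2,000 cells per well, rested 5hr at 37 C before compound addition in DMSO, then 24 hr at 37 C. One-Glo reagent was added and luminescence read after 30 min at room temperature.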
# [9] = biological target: Nuclear receptor subfamily 1 group I member 2 (Homo sapiens) (UniProt O75469); experiment: CYP3A4 induction through human pregnane X receptor (PXR) by small molecules, qHTS assay (AID 1346984); further: nearly all actives have a fitted effect of over 40% in size; further: potency means the concentration at half of the fitted maximal effect
# Summary of the method: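 Quantitative HTS in DPX-2 cells, i.e. HepG2 transfected with PXR response element and CYP3A4-promoter luciferase. Compounds in DMSO incubated 24hr at 37C; then P450-Glo CYP3A4 substrate, 3uM final, 3hr; One-Glo luminescence.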
# [10] = biological target: Nuclear receptor subfamily 1 group I member 2 (Homo sapiens) (UniProt O75469); experiment: Human pregnane X receptor (PXR) activation by small molecules, qHTS assay (AID 1346985); further: nearly all actives have a fitted effect of over 40% in size; further: potency means the concentration at half of the fitted maximal effect
# Summary of the method: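 DPX-2 cells (HepG2 co-transfected with a PXR response element and a CYP3A4-promoter luciferase construct) were seeded at 2,000 per well, rested 5 hr at 37C, then exposed to DMSO-dissolved compounds for 24 hr. Activation was read as luciferase luminescence.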
SMILES,Potency [1],Potency [2],Potency [3],Potency [4],Potency [5],Potency [6],Potency [7],max activation [8],Potency [9],Potency [10]
CN1CCCC(n2nc(Cc3ccc(Cl)cc3)c3ccccc3c2=O)CC1 (centres undefined),inactive,13.3 µM (active),inactive,29.8 µM (active),inactive,26.6 µM (active),5.31 µM (active),-1.86%,28.2 µM (active),20 µM (active)
C=C1c2cccc(O)c2C(O)=C2C(=O)[C@]3(O)C(O)=C(C(N)=O)C(=O)[C@@H](N(C)C)[C@@H]3[C@@H](O)[C@H]12,inactive,inactive,inactive,inactive,inactive,inactive,inactive,-2.64%,inactive,inactive
CN1C(=O)N(c2ccccc2Br)Cc2cnc(Nc3ccc4c(c3)OCC(CO)O4)nc21 (centres undefined),inactive,30.6 µM (active),6.11 µM (active),24.3 µM (active),–,15.4 µM (active),0.0154 µM (active),–,–,–
CO/N=C(/C(=O)N[C@@H]1C(=O)N2C(C(=O)O)=C(COC(N)=O)CS[C@H]12)c1ccco1,inactive,inactive,inactive,inactive,inactive,inactive,–,-0.884%,–,–
C[C@H]1c2cccc(O)c2C(O)=C2C(=O)[C@]3(O)C(O)=C(C(N)=O)C(=O)[C@@H](N(C)C)[C@@H]3[C@@H](O)[C@@H]21,inactive,inactive,inactive,inactive,inactive,inactive,inactive,-4.08%,inactive,inactive
CCCCN1CCCC1C(=O)Nc1c(C)cc(C)cc1C (centres undefined),inactive,inactive,inactive,inactive,inactive,inactive,–,14.6%,–,–
CC(C)C[C@H](NC(=O)[C@H](CCc1ccccc1)NC(=O)CN1CCOCC1)C(=O)N[C@@H](Cc1ccccc1)C(=O)N[C@@H](CC(C)C)C(=O)[C@@]1(C)CO1,inactive,0.075 µM (active),0.266 µM (active),0.0944 µM (active),0.0473 µM (active),–,0.0376 µM (active),–,–,–
Cc1ccc(Cl)c(Nc2ccccc2C(=O)O)c1Cl,inactive,inactive,inactive,inactive,inactive,inactive,inactive,0.813%,inactive,inactive
CN(C)CCN1C(=O)c2ccccc2N(C)c2ccccc21,inactive,inactive,inactive,inactive,inactive,inactive,–,5.5%,inactive,–
CCN(CC)CCNC(=O)COc1ccc(OC)cc1,inactive,inactive,inactive,inactive,inactive,inactive,inactive,6.52%,inactive,inactive
CC[N+](CC)(CCNC(=O)C(=O)NCC[N+](CC)(CC)Cc1ccccc1Cl)Cc1ccccc1Cl,inactive,inactive,inactive,inactive,inactive,inactive,inactive,-3.21%,inactive,inactive
